The sample as a whole holds a higher share of hits than the screen did.
TTR transcr act: TTR transcription activation, primary screen; hit rate 1.3% among 92,000; SH-SY5Y TTR promoter Gaussia luciferase, luminescence; 100% = recombinant luciferase protein wells; activation, % at 16.7 µM;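 active = activation above the mean of all tested compounds plus 3 SD, cut at about 9.5% in these data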;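 note: cells exposed to compounds for one day before reading; 0% = median of all test compound wells on the plate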
TTR inh HuH7: decreases TTR transcription in HuH7 cells in activator counter-screen | shares compounds with TTR transcr act | HuH7 TTR promoter-Gaussia luciferase reporter, luminescence | AID 1117279 | inhibition, % at 16.7 µM | hit rate 4% among 1,100;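 active = average inhibition above the solvent-only control wells' mean plus 3 SD, cut at about 15% in these data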;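 note: 0% = cells with DMSO only and 100% = cells with inhibitor control FD; inhibitors lower well luminescence so higher value means more inhibition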
TTR up confirm: human TTR transcription activation, confirmation; shares compounds with TTR transcr act; SHSY5Y TTR promoter Gaussia luciferase, luminescence; 100% = purified Lucia enzyme wells, no cells; activation, % at 16.7 µM; 1,100 tested, under 10 active; AID 1117280;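 active = mean activation above a set limit taken from the earlier primary screen, cut at about 11% in these data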;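 note: 0% = DMSO-treated cells and 100% = recombinant Lucia luciferase without cells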
Active calls of the source: *.

SMILES	TTR transcr act	others
O=C(CCC1CCN(C(=O)c2cc(C(F)(F)F)ccc2Cl)CC1)NC1CC1	17*	TTR inh HuH7=-17;TTR up confirm=0
O=c1oc2ccccc2cc1N1CCOCC1	-3
COc1ccc(C2CC(c3cccs3)=NN2C(=S)Nc2ccccc2)cc1OC (stereo not drawn)	1
CNS(=O)(=O)/C=C/c1ccccc1CCNC(=O)OC(C)(C)C	2
COC(=O)[C@]12C[C@H](CC(=O)NCc3ccc(OC)c(OC)c3)C(=O)N(CCc3ccc(OC)c(OC)c3)C1=C[C@H](C1CCCC1)O[C@@H]2C	-1
Cn1nc(C(=O)N2CCc3ccccc32)c2ccccc2c1=O	-1
COc1ccc(/C=N/n2c(-c3n[nH]c4c3CCC4)n[nH]c2=S)c(OC)c1OC	5
COc1cccc(NC(=O)COC(=O)c2c(F)cccc2Cl)c1	-1
CCCS(=O)(=O)C/C(N)=N/OC(=O)c1ccc(Cl)cc1	-1
O=C(NNC1CC(=O)N(c2ccc(Cl)cc2)C1=O)c1ccccn1 (stereo not drawn)	-1
C=CCOc1ccc(/C=C2\SC(=S)N(C(C(=O)O)c3ccccc3)C2=O)cc1 (stereo not drawn)	0
C[C@@H]1CCCN1c1ccc2c(c1)O[C@H]1CCN(C1)S2(=O)=O	-3
O=C(NCCc1ccccc1F)C1CC(=O)N(c2ccc3c(c2)OCCO3)C1 (stereo not drawn)	2
CCN(CC)c1ccc(N=Cc2ccccc2[N+](=O)[O-])cc1	-3
C=CCCC(=O)N[C@H]1CC[C@@]23CCCN2C(=O)CCC[C@H]3[C@H]1C	0
C=CCC[C@@H](Cc1ccc(F)cc1)C(=O)OC[C@@H]1CCCN1C(=O)[C@H](CC=C)CC(=O)N[C@H](CO)Cc1ccccc1	17*	TTR inh HuH7=0;TTR up confirm=-2
Cc1cccc(C(=O)NCC(=O)OCc2nc(N)nc(Nc3ccccc3C)n2)c1	2
COc1cc(O)c(C(CC(=O)N2CC(C)OC(C)C2)c2ccc3c(c2)OCO3)c(OC)c1 (stereo not drawn)	0
COCCSc1ccccc1C(=O)N1CCN(c2ccccc2)CC1	0
Cc1nnc(SCc2nc3ccccc3[nH]2)s1	5
COc1ccc(CN2CCN(Cc3cccc(Oc4ccccc4)c3)CC2)c(OC)c1OC	-2
O=C(c1ccco1)N1CCN(C(=O)C2CC2)CC1	-1
COc1ccc(CCNC(=S)N2CCN(S(=O)(=O)c3ccc(C)cc3)CC2)cc1	-1
CC(=O)Nc1ccc(NC(=O)Nc2ccc3c(c2)N(C)C(=O)CS3)cc1	10*	TTR inh HuH7=3;TTR up confirm=-1
COCC(=O)Nc1nnc(-c2cccs2)s1	1
SMILES	TTR transcr act	others
CCOC(=O)C1CCN(C(=O)/C=C/c2ccc(OC)cc2)CC1	1
COc1ccc(/C=N/NC(=O)C(N)=O)c(OC)c1OC	13*	TTR inh HuH7=-4;TTR up confirm=0
O=S(=O)(Nc1ccc2c(c1)OCCO2)c1cccc2nsnc12	1
COC(=O)[C@]12C[C@H](CC(=O)N3CCOCC3)C(=O)N(Cc3ccc(Cl)cc3Cl)C1=C[C@H](C(C)(C)C)O[C@@H]2C	-1
C[C@H]1[C@@H](NC(=O)C2CCOC2)CC[C@@]23CCCN2C(=O)CCC[C@@H]13 (stereo partly drawn)	-1
O=C(Nc1nnc(-c2ccccc2)o1)c1nc2ccccc2s1	15*	TTR inh HuH7=-12;TTR up confirm=2
CC(=O)Nc1ccc(C(=O)NCCN2CCOCC2)cc1	-1
O=C(c1cccc(Cl)c1)N1CCC(=O)N([C@H](COCc2cccc(Cl)c2)Cc2ccccc2)CC1	-1
O=C(CCC(=O)c1cccs1)NNC(=O)c1cc(Cl)ccc1Cl	0
Cn1cnnc1SCc1ccc(C(=O)NN)cc1	-1
CCOC(=O)[C@@H]1[C@H]2COc3ccccc3[C@H]2N2C(=O)N(c3ccc(C(F)(F)F)cc3)C(=O)[C@]12C	-4
CC(=O)NCCNC(=O)C1Cc2c(-c3ccc(Cl)cc3)ccnc2O1 (stereo not drawn)	10*
CCOC(=O)Cn1c(=O)oc2cc(S(=O)(=O)N3CCc4ccccc43)ccc21	14*	TTR inh HuH7=-4;TTR up confirm=0
COc1ccc(CCC(=O)NNC(=O)Nc2ccc(C(C)C)cc2)cc1	-1
Cc1ccc(CN2CCCCC(NC(=O)Nc3ccccc3F)C2=O)cc1 (stereo not drawn)	-2
Cc1cc(=O)[nH]c(SCC(=O)Nc2ccc(S(=O)(=O)N3CCCCC3)cc2)n1	13*	TTR inh HuH7=-2;TTR up confirm=0
CN1[C@H](Cc2ccccc2)COc2cccc(F)c2S1(=O)=O	-2
C[C@H]1CCC/C=C/C(=O)c2c(cc(O)c(Cl)c2O)CC(=O)O1	1
C[C@H]1CN([C@@H](C)CO)S(=O)(=O)c2ccc(Br)cc2O[C@@H]1CN(C)C(=O)C1CCOCC1	24*	TTR inh HuH7=-8;TTR up confirm=1
COc1cc(CNc2cccc3c2S(=O)(=O)N([C@H](C)c2ccccc2)C[C@@H](COCc2ccccc2)O3)cc(OC)c1OC	0
CCN1C(=O)[C@H]2[C@H]3CN=C(SCc4ccc(C)cc4)N3[C@@](Cc3ccccc3)(C(=O)OC)[C@H]2C1=O	24*	TTR inh HuH7=-2;TTR up confirm=3
COP(=O)(O)C(COCCC(CC(C)C)NC(=O)OCc1ccccc1[N+](=O)[O-])NC(=O)OCc1ccccc1 (stereo not drawn)	0
CC1(C(=O)NCc2ccccc2)CCC(=O)N1CC(F)(F)F (stereo not drawn)	2
Cc1ccccc1NC(=O)C12CC3CCC1(C)C3(C)CO2 (stereo not drawn)	14*	TTR inh HuH7=-15;TTR up confirm=0
O=C(NC1CCCC1)C(c1cccnc1)N(C(=O)c1csnn1)c1ccccc1Cl (stereo not drawn)	0
SMILES	TTR transcr act	others
CC1(c2nnnn2Cc2ccccc2)CCC(=O)N1CC(F)(F)F (stereo not drawn)	-1
COc1cccc(NC(=S)N(Cc2cccc(Br)c2)CC2CCC(C(=O)O)CC2)c1 (stereo not drawn)	1
C[C@H](NS(=O)(=O)c1ccc([N+](=O)[O-])cc1)C(=O)NCCNC(=O)[C@@H](C)NS(=O)(=O)c1ccc([N+](=O)[O-])cc1	1
CCC(C)C(=O)Nc1ccc(OC)cc1OC (stereo not drawn)	1
COc1cc(C(=O)Nc2cccc(-n3cnnn3)c2)cc(OC)c1OC	-1
CCC(CO)Oc1cc(NCc2ccncc2)c2ncn(C(C)C)c2c1 (stereo not drawn)	4
COc1cc(CN2CCC(C(=O)NC3CCCC3)CC2)cc(OC)c1O	0
Cc1cc(C)cc(Oc2nc(-c3ccccc3)cc(C)c2S(C)(=O)=O)c1	3
COc1ccc(C(CC(=O)O)NC(=O)c2cc3cc(Br)ccc3oc2=O)cc1OC (stereo not drawn)	-2
Cc1cccc(Cn2c(=O)c3c(nc4n3CCN4Cc3ccco3)n(C)c2=O)c1	0
CCS(=O)(=O)Nc1ccc2c(c1)C(=O)N(C)[C@@H]1CC[C@H](CC(=O)N3CCCCC3)O[C@H]1CO2	2
O=C(OCC#CCSc1nnc(-c2ccc3ccccc3c2)o1)c1cccs1	1
